Results filed as inconclusive are left out. Activity calls are given as the source filed them. The call rests on the fitted dose curve; in most records, active means well fitted curve in the direction sought with a large enough effect; inconclusive means small, poorly fitted or top-dose-only effect, or effect the other way, or another doubt; inactive means no such curve, though single readings can be large or run the other way.
biological target: Pyruvate kinase PKLR (Homo sapiens) (UniProt P30613); experiment: Secondary LDH Assay for Activators of Human Reticulocyte Pyruvate Kinase: for Probe SAR; conditions: purified hPK-R, LDH-coupled NADH fluorescence kinetic; series mostly up to 58.4 µM
Text: NIH Chemical Genomics Center [NCGC] Wael M. Rabeh, Lyudmila Nedyalkova and Hee-Wan Park [Structural Genomics Consortium, 100 College St. Toronto, Ontario, Canada] NCGC Assay Overview: Human pyruvate kinase reticulocyte (hPK-R) enzyme was supplied as a highly purified (>95% pure) preparation from Structural Genomics Consortium in Toronto (Ontario, Canada) and a secondary assay was used to evaluate compounds. This assay couples the formation of pyruvate from hPK-R using lactate dehydrogenase (LDH) and NADH. The depletion of NADH is followed in a fluorescent-based kinetic assay that follows the formation of pyruvate to lactate, as catalyzed LDH. Pyruvate kinase substrates, PEP and ADP, were present in the assay at 0.1 mM and 4 mM respectively. In this kinetic assay initial rates were determined by following the fluorescence of NADH depletion.
NCGC Assay Protocol Summary: Three uL of substrate mix (final concentration, 50 mM Tris-Cl pH 8.0, 200 mM KCl, 15 mM MgCl2, 0.1 mM PEP, 4.0 mM ADP, and 0.2 mM NADH) was dispensed into black-solid 1536 well plates. 23 nL of compounds were delivered by a pin tool and 1 uL of enzyme mix (final concentrations, 10 nM hPK-R and 1 uM of LDH) was added. Plates were immediately placed in ViewLux (Perkin Elmer) and NADH fluorescence was determined at 30 second exposure intervals for between 3 and 6 minutes. Data were normalized to the uninhibited and EC100 activation using known activators such as fructose-bis-phosphate.

Sequence of Pyruvate kinase PKLR (Homo sapiens) (P30613 whole entry, looked up): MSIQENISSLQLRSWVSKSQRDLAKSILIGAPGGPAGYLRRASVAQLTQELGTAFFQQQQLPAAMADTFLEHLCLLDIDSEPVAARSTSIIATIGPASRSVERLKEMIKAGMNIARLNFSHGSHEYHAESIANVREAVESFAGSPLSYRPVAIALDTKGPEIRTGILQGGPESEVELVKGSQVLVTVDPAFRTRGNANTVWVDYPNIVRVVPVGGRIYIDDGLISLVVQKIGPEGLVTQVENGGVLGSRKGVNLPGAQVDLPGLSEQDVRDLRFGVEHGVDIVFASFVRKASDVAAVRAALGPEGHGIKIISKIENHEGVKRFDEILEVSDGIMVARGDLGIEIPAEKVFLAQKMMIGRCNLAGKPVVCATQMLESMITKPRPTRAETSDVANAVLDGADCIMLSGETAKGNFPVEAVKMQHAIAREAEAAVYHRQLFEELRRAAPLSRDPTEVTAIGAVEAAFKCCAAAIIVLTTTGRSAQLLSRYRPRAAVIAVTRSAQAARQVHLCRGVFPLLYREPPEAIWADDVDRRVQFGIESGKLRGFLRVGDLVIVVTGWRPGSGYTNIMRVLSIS

Potency, inactive:
O=C1c2ccccc2C(=O)N1c1cccc2ncccc12, COc1cccc(Cn2ncc3c4sc(SC)cc4n(C)c3c2=O)c1, O=C1c2ccccc2C(=O)N1c1cccc(=O)[nH]1, O=C1c2ccccc2C(=O)N1c1noc2ccccc12, Cc1cc(C)n2c(Nc3ccccc3)c(-c3ccc(C)o3)nc2n1, Cc1ccc(N2C(=O)c3ccccc3C2=O)c(C)c1, Cc1ccc(OC2=NS(=O)(=O)c3ccccc32)cc1, O=C1c2ccccc2C(=O)N1c1cnc2ccccc2c1, Cc1cc(N2C(=O)c3ccccc3C2=O)no1, Cc1ccc(NS(=O)(=O)c2ccc3c(c2)NC(=O)CO3)cc1C, Cc1ccc(NS(=O)(=O)c2ccc3c(c2)CC(=O)N3C)cc1C, Cc1ccc(NS(=O)(=O)c2cccc(Cl)c2)cc1C, CN(C)c1cccc(S(=O)(=O)N2CCN(S(=O)(=O)c3ccc4c(c3)OCCO4)CC2)c1, Cc1ccc(NS(=O)(=O)c2cccc(F)c2)cc1C, O=C1c2ccccc2C(=O)N1c1ccc(O)cc1, O=C1CCc2cc(S(=O)(=O)Nc3ccccc3F)ccc2N1, Cc1ccc(NS(=O)(=O)c2cc3c(cc2N2CCCCC2)NC(=O)CC3)cc1C, Cc1ccc(NS(=O)(=O)c2cc3c(cc2-c2ccccc2)NC(=O)CO3)cc1C, Cc1ccn2c(NC3CCCCC3)c(-c3ccc(C)o3)nc2c1, Cc1ccc(NS(=O)(=O)c2ccc3c(ccn3C)c2)cc1C, O=C1c2ccccc2C(=O)N1c1cncc2ccccc12, Cc1cc(N2C(=O)c3ccccc3C2=O)n[nH]1, O=C1CCc2cc(S(=O)(=O)Nc3ccc(Cl)cc3)ccc2N1, Cc1ccc(NS(=O)(=O)c2ccc(N3CCCC3=O)cc2)cc1C, O=S(=O)(c1ccc2c(c1)OCCO2)N1CCN(S(=O)(=O)c2c(F)cccc2F)CC1, CCCCN1C(=O)c2ccccc2C1=O, O=C1CCc2cc(S(=O)(=O)Nc3cccc(-c4ccccc4)c3)ccc2N1, Cc1ccc(N(C)S(=O)(=O)c2ccc3c(c2)CCC(=O)N3)cc1C, COc1ccc(Nc2c(-c3ccc(C)o3)nc3ccccn23)cc1, COc1ccccc1OC1=NS(=O)(=O)c2ccccc21, Cc1ccccc1OC1=NS(=O)(=O)c2ccccc21, Nc1cc(S(=O)(=O)N2CCN(S(=O)(=O)c3ccc4c(c3)OCCO4)CC2)ccn1, O=C1c2ccccc2C(=O)N1c1ccccc1O, Cc1ccc(N[S+](=O)([O-])c2cc3c(cc2CCc2ccccc2)NC(=O)CO3)cc1C, CNc1cc2c(cc1S(=O)(=O)Nc1ccc(C)c(C)c1)CCC(=O)N2, COc1ccc(S(=O)(=O)Nc2ccc(C)c(C)c2)cc1, Cc1ccc(NS(=O)(=O)c2cc3c(cc2Cl)CCC(=O)N3)cc1C, O=C1c2ccccc2C(=O)N1c1cccnc1, Cc1ccc(NS(=O)(=O)c2cc3c(cc2C)NC(=O)CO3)cc1C, Cc1ccc(NS(=O)(=O)c2cc3c(cc2Cl)NC(=O)C3)cc1C
